Assay results published in the supplement of paper PMC6555819.

How the values were obtained:
Assay in all cases: PBM binding z-score (relative to random genomic background probes); higher = stronger binding; sequences stand for … in GC…GCGATTGACAGCGTAGAATGAAGG
[1] = system: RARb homodimer (NR concentration 270 nM)
Summary of the method: (§1)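 Ligand-free nuclear receptor dimers were bound for 1 h to custom Agilent 4×180K protein-binding microarrays. Detection used antibodies against each partner (one per run). Binding z-scores rest on regression-normalized fluorescence, with random background probes as the reference.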

[2] = system: RARg:RXRa (NR concentration 270 nM, RXRa partner concentration 90 nM)
Summary of the method: as §1

[3] = system: RARg homodimer (NR concentration 270 nM)
Summary of the method: as §1

[4] = system: RXRa DBDmut IVT, anti-RXR (DBD mutation: RXRa K156A/R161A, NR concentration 90 nM)
Summary of the method: as §1

[5] = system: RXRa homodimer (NR concentration 180 nM)
Summary of the method: as §1

[6] = system: THRa:RXRa (NR concentration 90 nM, RXRa partner concentration 90 nM)
Summary of the method: as §1

[7] = system: THRa homodimer (NR concentration 90 nM)
Summary of the method: as §1

[8] = system: VDR homodimer (NR concentration 270 nM)
Summary of the method: as §1

Sequence	PBM binding z-score [1]	PBM binding z-score [2]	PBM binding z-score [3]	PBM binding z-score [4]	PBM binding z-score [5]	PBM binding z-score [6]	PBM binding z-score [7]	PBM binding z-score [8]
CCTAACAGGCCAGGGTCACTCAAGCATTTCGCTT	2.8	3.17	2.48	0.743	3.37	3.01	1.15	1.44
CACGAAAGGTCGGTTGAGGTGAGTATACGGATAA	2.56	2.89	3.15	0.785	2.36	5.03	1.69	0.932
GCTGCCAGGTCAGGTTGGTCAGCTAACGGGTACG	2.65	2.55	3.29	0.47	1.5	2.51	1.16	0.33
AGAATGAGGTTATACATAGATCAGGGAAGAAAGT	0.905	2.03	1.38	1.27	2.42	2.19	0.855	1.24
AGTCAACGTTCAGGACGAGGTAACGTAAAGCACG	-0.0275	0.297	0.412	-0.658	0.0619	2.08	1.42	-0.0352
CCTACTCGGCCAAAGGTCATTGATTCCAATGCTC	4.75	6.07	5.2	1.7	6.26	3.41	1.46	2.63
AGAATCAGGTTAAGATCAGGGAAACAGAATACAT	0.909	0.705	0.926	0.172	0.786	1.45	0.772	0.415
CCTTACGGGTCACTGAGAGGTTATAGCATTTGGA	3.75	6.72	4.64	1.75	5.62	3.46	0.613	1.78
CGTCCAAGGTCAATGCTACGTCAGTGAAAGCATT	4.04	5.67	6.18	3.58	4.83	3.53	1.75	2.18
GGATATAGGTAATACAAGGTGAAAGTCCGATTGT	1.38	0.879	0.935	0.283	0.977	4.46	1.64	0.913
AGAACGAGGGCAATGAGTCGATAGCACGGGTGGC	0.763	1.02	1.4	1.75	0.683	0.527	-0.542	1.17
TTACCAAGGTGAGATGAGGTCGTTGATCCAACTC	1.54	1.49	1.26	0.446	1.85	4.77	2	2.31
GCTATTAGTTGCAAGGGCAACCGAATGATTCTCG	1.12	0.13	0.552	0.914	0.35	0.666	0.326	0.363
GCGACTGGGGCATAAGCAGGTTACCATAACTTAA	0.55	0.617	0.393	0.0117	0.39	0.914	-0.368	-0.246
CCTAGTTGGTCAGGAGGTCACACAGCGGATATGA	4.13	5.36	4.51	1.06	4.73	3.66	2.76	3.13
TCTCGGAGGACTCGAAAGGTCAGAGCTCGACATC	4.25	3.85	3.31	0.558	3.57	2.68	0.256	0.189
